# Results published in PubChem BioAssay.
# Test system: wheat germ agglutinin (Triticum aestivum), Alexa647-labelled
# Test: wheat germ agglutinin binders on compound microarrays, profiling panel, artefact control for SMM control-protein annotation, biochemical, small-molecule microarray, 635/667 nm fluorescence (AID 1140);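 also: score merges 667 nm feature emission with signal to noise over triplicate slides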
# Conditions: WGA-A647 binding, 635 nm fluorescence, higher = more signal
row,Compound,composite z-score
1,COCC#Cc1ccc([C@@H]2N[C@H](C(=O)O)CC[C@H]2C)cc1,-0.389
2,C#CCCCON=C1[C@H]2CCn3c(=O)n([C@@H](CC)c4ccccc4)c(=O)n3[C@H]2[C@H](O)[C@@H]2O[C@H]12,0.283
3,O=C1CCCC=C1C(O)C1CCCCC1 (stereo unspecified),-0.0135
4,C[C@@H](c1ccccc1)N1C(=O)[C@H]2[C@H]3[C@H](O)[C@H](O)CC(=NOC[C@@H](O)COCc4ccco4)[C@H]3CC[C@H]2C1=O,0.0723
5,CCOC(=O)[C@H](CC(C)C)NC(=O)CCC1CC(OC(=O)NCCc2ccc(F)cc2)CC2(CCCC(COC(=O)NCc3cccc4ccccc34)O2)O1 (stereo partly specified),0.0787
6,COC(=O)[C@H](C)NC(=O)CCC1CC(OC(=O)NCCc2ccc(F)cc2)CC2(CCCC(COC(=O)NCCc3ccccc3OC)O2)O1 (stereo partly specified),0.432
7,CCOC(=O)CCN1C(=O)[C@H]2[C@H]3[C@H](O)[C@H](O)CC(=NOCC(C)C)[C@@H]3CC[C@H]2C1=O,0.0456
8,CC[C@@H](c1ccccc1)n1c(=O)n2n(c1=O)[C@H]1[C@H](O)[C@@H]3O[C@@H]3C(=NOCc3ccccc3)[C@H]1CC2,0.676
9,COc1ccc(O[C@H]2C=C[C@@H](c3ccccc3)O[C@@H]2CON=C(C)CCN2CCCc3nc(C)c(C)cc32)cc1,0.584
10,COC(OC)[C@@H](C)[C@H](OC)[C@@H](C)[C@H](OC)c1ccccc1,-0.0965
11,CC(CCN1CCc2nc(-c3ccccc3)c(-c3ccccc3)cc2C1)=NO[C@@H](C)c1cc(-c2c(C)cc(C)cc2C)no1,0.493
12,CO[C@H]1COC(=O)CCC[C@H](C)[C@H](OC)COC(=O)CC=C[C@@H]1C,-0.0108
13,COC(=O)[C@H](CCSC)NC(=O)CC=C[C@@H](C)CO,-0.701
14,C[C@H]1CC[C@@H](C(=O)O)N[C@@H]1c1cccc(N2CCCC2=O)c1,-0.368
15,C#CCCCON=C1C[C@@H](O)[C@@H](O)[C@@H]2[C@@H]3C(=O)N([C@@H](C)c4ccccc4)C(=O)[C@@H]3CC[C@@H]12,0.0859
16,COC(=O)[C@H](C)NC(=O)CCC1CC(OC(=O)NCc2ccc3c(c2)OCO3)CC2(CCCC(COC(=O)NCc3ccccc3)O2)O1 (stereo partly specified),0.0082
17,CCOC(=O)CCN1C(=O)[C@H]2[C@H]3[C@H](O)[C@H](O)CC(=NNC(=O)OCC)[C@H]3CC[C@H]2C1=O,-0.656
18,CC(C)(C)N1C(=O)[C@H]2[C@@H]3C(=CC[C@H]2C1=O)C(=O)[C@H]1O[C@H]1[C@H]3O,0.844

row,Compound,composite z-score
1,O=C1[C@H]2[C@H]3[C@H](O)[C@H](O)CC(=NO[C@@H]4O[C@H](CO)[C@@H](O)[C@H](O)[C@H]4O)[C@@H]3CC[C@H]2C(=O)N1C1CCCCC1,0.0714
2,COc1ccc(COC(=O)NN=C2C[C@@H](O)[C@@H](O)[C@@H]3[C@@H]4C(=O)N([C@@H](C)c5ccccc5)C(=O)[C@@H]4CC[C@@H]23)cc1,0.242
3,COc1ccc(COC(=O)NN=C2C[C@@H](O)[C@@H](O)[C@@H]3[C@@H]4C(=O)N(Cc5ccccc5)C(=O)[C@@H]4CC[C@@H]23)cc1,-0.0049
4,CC(C)[C@@H](OCc1ccccc1)[C@H](C)C=NO[C@@H](C)c1cn([C@H](CO)Cc2ccccc2)nn1,0.0578
5,CCOC(=O)[C@H](Cc1ccccc1)NC(=O)CCC1CC(OC(=O)NCc2ccc3c(c2)OCO3)CC2(CCCC(COC(=O)NCCOc3ccccc3)O2)O1 (stereo partly specified),0.304
6,COC(=O)[C@H](C)NC(=O)CCC1CC(OC(=O)NCc2ccc3c(c2)OCO3)CC2(CCCC(COC(=O)NCCCN3CCCC3=O)O2)O1 (stereo partly specified),0.364
7,O=C(NN=C1C[C@@H](O)[C@@H](O)[C@@H]2[C@@H]3C(=O)N(Cc4ccc5c(c4)OCO5)C(=O)[C@@H]3CC[C@@H]12)OCc1ccccc1,0.227
8,CCN1C(=O)[C@H]2[C@H]3[C@H](O)[C@H](O)CC(=NOCC[C@@H]4C=C[C@H](OC(C)=O)[C@@H](COC(C)=O)O4)[C@@H]3CC[C@H]2C1=O,0.97
9,COC(=O)[C@H](C)NC(=O)CCC1CC(OC(=O)NCc2ccc3c(c2)OCO3)CC2(CCCC(COC(=O)NCCC(C)C)O2)O1 (stereo partly specified),0.0551
10,CO[C@H]1COC(=O)CC=C[C@H](C)[C@H](OC)COC(=O)[C@@H](C)NC(=O)CC=C[C@@H]1C,-0.206
11,O=C1C=C[C@@H](O)[C@@H]2[C@@H]3C(=O)N(Cc4ccccc4)C(=O)[C@@H]3CC[C@@H]12,0.228
12,CCOC(=O)[C@H](Cc1ccccc1)NC(=O)CCC1CC(OC(=O)NCc2ccc3c(c2)OCO3)CC2(CCCC(COC(=O)NCCc3ccc(Cl)cc3)O2)O1 (stereo partly specified),0.335
13,COc1ccc(-c2cnnc(CCCn3ccnc3-c3ccccc3)n2)cc1,0.138
14,CCOC(=O)NN=C1C[C@@H](O)[C@@H](O)[C@@H]2[C@@H]3C(=O)N(c4ccc(F)cc4F)C(=O)[C@@H]3CC[C@H]12,0.161
15,C#CCCCON=C1C[C@@H](O)[C@@H](O)[C@@H]2[C@@H]3C(=O)N(CC)C(=O)[C@@H]3CC[C@H]12,1.07
16,C[C@H]1CC[C@@H](C(=O)O)N[C@@H]1c1ccc(C#Cc2ccccc2)cc1,1.11
17,COC(=O)[C@H](C)NC(=O)CCC1CC(OC(=O)NCc2cccc3ccccc23)CC2(CCCC(COC(=O)NCc3ccccc3)O2)O1 (stereo partly specified),0.22
18,CC(=O)OC[C@H]1O[C@H](CC=NOC[C@@H](O)[C@H]2O[C@@H]3OC(C)(C)O[C@@H]3[C@H]2O)C=C[C@@H]1OC(C)=O,-0.0993
